Source: PubChem BioAssay (NCATS)
“And” between values parts separate entries of the source, which are not always exact repeats. Equal values may be shown once. Records with an inconclusive call do not appear. Unmarked numbers belong to inactive results. The source made the active and inactive calls. The call rests on the fitted dose curve; in most records, active means well fitted activation curve with a large enough effect; inconclusive means small, poorly fitted or top-dose-only effect; inactive means no such curve, though single readings can be large or run the other way.

These molecules were tested against Cellular tumor antigen p53 (Homo sapiens) (UniProt P04637) (assay: Primary qHTS for small molecule compounds that upregulate eGFP-tagged delta133p53alpha (in N-terminal) cells. (AID 2060322; further: nearly all actives have a fitted effect of over 75% in size;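 on activation: cells pre-induced with doxycycline then dosed without doxycycline; series mostly up to about 56 µM; 0% = DMSO vehicle and 100% = reference activator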)). Conditions: NCI-H358 eGFP-delta133p53alpha fluorescence, 24 h; activation: hits give high values.
Sequence of Cellular tumor antigen p53 (Homo sapiens) (P04637 whole entry, looked up): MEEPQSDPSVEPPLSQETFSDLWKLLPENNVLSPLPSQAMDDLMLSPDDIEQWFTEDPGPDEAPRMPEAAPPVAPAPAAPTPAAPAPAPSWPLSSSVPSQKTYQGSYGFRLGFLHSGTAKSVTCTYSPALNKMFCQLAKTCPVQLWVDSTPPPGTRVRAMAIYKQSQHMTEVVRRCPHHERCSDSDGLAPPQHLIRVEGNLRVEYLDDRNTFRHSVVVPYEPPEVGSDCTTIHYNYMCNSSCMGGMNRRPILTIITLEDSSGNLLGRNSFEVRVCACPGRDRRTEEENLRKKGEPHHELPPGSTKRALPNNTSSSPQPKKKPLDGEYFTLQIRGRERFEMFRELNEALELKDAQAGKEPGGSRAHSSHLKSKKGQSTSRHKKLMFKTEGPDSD
In short: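 NCI-H358 cells pre-induced 24 h with 10 ng/ml doxycycline for eGFP-delta133p53alpha, plated dox-free and exposed 24 h at 37C to titrated compounds. Fixed, Hoechst-stained; gated GFP peak intensity by laser scanning cytometry, normalized to DMSO (0%) and 57.5 uM 5-azacytidine (100%).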
Potency means the concentration at half of the fitted maximal effect.

Row | Structure (SMILES) | activation | Potency
1 | CCCCCCCCCC(=O)O[C@H]1CC[C@H]2[C@@H]3CCC4=CC(=O)CC[C@@H]4[C@H]3CC[C@]12C | 2.82% | 
2 | CC(C)=CC1C(C(=O)OCN2C(=O)C3=C(CCCC3)C2=O)C1(C)C (stereo not given) | 17.6% | 
3 | CC(C)[N+](C)(CCC(C(N)=O)(c1ccccc1)c1ccccc1)C(C)C | 27.7% | 
4 | CC1OC(C)OC(C)O1 (stereo not given) | 6.21% | 
5 | COc1ccc(CC2NCCc3cc(OC)c(OC)cc32)cc1OC (stereo not given) | -6.46% | 
6 | O=[N+]([O-])O[C@H]1CO[C@H]2[C@@H]1OC[C@H]2O[N+](=O)[O-] | 34.5% | 
7 | CC1=C(C(=O)O)N2C(=O)[C@@H](N)[C@H]2SC1 | -3.35% | 
8 | CC(C)c1c(CN(C)C(C)Cc2ccccc2)n(C)n(-c2ccccc2)c1=O (stereo not given) | -14.2% | 
9 | CC1=C2C[C@@H]3[C@@H](CC=C4C[C@@H](O)CC[C@@]43C)[C@@H]2CC[C@]12O[C@H]1C[C@H](C)CN[C@H]1[C@H]2C | 14% | 
10 | C[C@@H]1O[C@@H](O[C@@H]2C=C3CC[C@@H]4[C@@H](CC[C@]5(C)[C@H](c6ccc(=O)oc6)CC[C@@]45O)[C@@]3(C)CC2)[C@H](O)[C@H](O)[C@H]1O | -11.3% | 
11 | CCC(=O)C(CCN(C)C)(c1ccccc1)c1ccccc1 |  | 13.8 µM (active)
12 | C[C@@]12OC(=O)[C@]1([C@@H](O)[C@@H]1C=CCCC1)NC(=O)[C@H]2CCCl |  | 2.73 µM (active)
13 | c1cc2ccc3cccc4ccc(c1)c2c34 | 0% | 
14 | CC(Cc1ccc2c(c1)OCO2)NO (stereo not given) | -3.95% | 
15 | CC1Sc2c(C(=O)O)c(=O)c3cc(F)c(N4CCNCC4)cc3n21 (stereo not given) | -8.47% | 
16 | CC(=O)C1CCOC1=O (stereo not given) | -9.21% | 
17 | C=C[C@@H]1CN2CCC1C[C@H]2[C@H](O)c1ccnc2ccccc12 (stereo not given in full) | -4.83% | 
18 | CN1CC[C@]23c4c5ccc(O)c4O[C@H]2[C@@H](O)CC[C@H]3[C@H]1C5 | 14.1% | 
19 | O=C1OC(c2ccc(O)c(S(=O)(=O)O)c2)(c2ccc(O)c(S(=O)(=O)O)c2)c2c(Br)c(Br)c(Br)c(Br)c21 | 25.4% | 
20 | CCNc1nc(Cl)nc(NCC)n1 | 8.37% | 

Row | Structure (SMILES) | activation | Potency
21 | O=c1oc2ccccc2c(O)c1Cc1c(O)c2ccccc2oc1=O |  | 17.4 µM (active)
22 | C[C@](O)(CS(=O)(=O)c1ccc(F)cc1)C(=O)Nc1ccc(C#N)c(C(F)(F)F)c1 | -4.55% | 
23 | O=[N+]([O-])c1ccc([As](=O)(O)O)cc1 | -14.2% | 
24 | COc1cccc([C@@]2(O)CCCC[C@@H]2CN(C)C)c1 | 13.4% | 
25 | CC(C)NCC(O)c1ccc([N+](=O)[O-])cc1 (stereo not given) | 16.4% | 
26 | COc1cc(OC)c(OC)cc1C=O | 5.76% | 
27 | N#C[C@H](O[C@@H]1O[C@H](CO[C@@H]2O[C@H](CO)[C@H](O)[C@H](O)[C@H]2O)[C@H](O)[C@H](O)[C@H]1O)c1ccccc1 | 6.64% | 
28 | CN(C)CCc1ccc(O)cc1 | -14.3% and -6.21% | 
29 | CCC(COC(=O)c1cc(OC)c(OC)c(OC)c1)(c1ccccc1)N(C)C (stereo not given) | -7.34% | 
30 | CCS(=O)(=O)C(C)(C)S(=O)(=O)CC | -5.86% | 
31 | COP(=S)(OC)Oc1ccc(SC)c(C)c1 | -15.9% | 
32 | CCN(CC)Cc1nccn1-c1ccc([N+](=O)[O-])cc1C(=O)c1ccccc1Cl | -4.18% | 
33 | C[C@]12Cc3nonc3C[C@@H]1CC[C@@H]1[C@@H]2CC[C@@]2(C)[C@H]1CC[C@]2(C)O | 7.34% | 
34 | COP(=S)(OC)Oc1ccc(S(N)(=O)=O)cc1 | -28.8% | 
35 | Cc1ncc2n1-c1ccc(Cl)cc1C(c1ccccc1F)=NC2 | -27.7% | 
36 | Cc1nnc2n1-c1sc(CCC(=O)N3CCOCC3)cc1C(c1ccccc1Cl)=NC2 | -12.6% | 
37 | CC(C(=O)c1ccccc1)N(C)C (stereo not given) | 22.6% | 
38 | OCCCBr | -36.8% | 
39 | CN1CCC(N(Cc2ccccc2)c2ccccc2)CC1 | 10.7% | 
40 | CN1CCN(C(=O)O[C@H]2c3nccnc3C(=O)N2c2ccc(Cl)cn2)CC1 | 11.9% and -19.6% | 
